Hits are enriched below; roughly 5.3% of the tested compounds scored in any of these assays.
TDP1 block: qHTS Assay for Inhibitors of Tyrosyl-DNA Phosphodiesterase (TDP1); Tyrosyl-DNA phosphodiesterase 1 (Homo sapiens), Q9NUW8; recombinant TDP1, AlphaScreen DNA substrate cleavage; Potency, µM (top dose mostly 130 µM), for the others: top-dose activity change, negative = inhibition, most hits filed as inhibitors; 0.28% of 350,000 active; AID 485290, 2010; further: potency means the concentration at half of the fitted maximal effect; on the % scale 0 is the no-effect control and ±100 the full control effect; nearly all actives have a fitted effect of over 40% in size
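Compounds were preincubated with Tdp1 (1 nM final) for 15 min at room temperature before substrate (15 nM final) started a 5 min reaction; beads (10 ug/ml final) were then added for 10 min before AlphaScreen detection.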
CtBP-E1A blk: qHTS Assay for Inhibitors of the CtBP/E1A Interaction | AlphaScreen GST-E1A/His-CtBP binding, 1536-well; hits give low values | activity change, % (test concentration not listed) | 0.49% of 340,000 active | CtBP / adenovirus E1A interaction (AlphaScreen); in the data active means activity change below about -65%; inconclusive means mostly about -30% to -63%; further: on the % scale 0 is the no-effect control and ±100 the full control effect
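AlphaScreen with 125 nM GST-E1A and 125 nM His-CtBP (5X stocks) in Tris pH 8.0, 300 mM NaCl, BSA, Tween 20, TCEP. Compounds preincubated 2 h at 37 deg C, then glutathione donor/nickel acceptor beads added for 1 h at 37 deg C in dark.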
BAZ2B inh: qHTS Assay for Inhibitors of BAZ2B | Bromodomain adjacent to zinc finger domain protein 2B (Homo sapiens), Q9UIF8 | AlphaScreen BAZ2B-H3K14Ac peptide displacement | Potency, µM (doses to about 114 µM), for the others: at the highest dose activity change, negative = inhibition, most hits filed as inhibitors | 4.4% of 360,000 active | AID 504333, 2011; further: potency means the concentration at half of the fitted maximal effect; on the % scale 0 is the no-effect control and ±100 the full control effect; nearly all actives have a fitted effect of over 60% in size
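AlphaScreen displacement of biotin-H3(5-23)K14Ac peptide (50 nM final) from BAZ2B (50 nM final) in PBS pH 7.4, 0.01% Tween-20; complex preformed 30 min RT, then compounds (top 110 uM) 30 min RT, beads 20 min dark.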
HP1b chromo inh: HTS for Inhibitors of HP1-beta Chromodomain Interactions with Methylated Histone Tails. AlphaScreen HP1-beta / biotin-H3K9me3 peptide binding. 0.56% of 390,000 active. Potency, µM (doses to about 114 µM), for the others: top-dose activity change, negative = inhibition, hits mostly inhibitors. Chromobox protein homolog 1 (Homo sapiens), P83916; further: potency means the concentration at half of the fitted maximal effect; nearly all actives have a fitted effect of over 70% in size
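AlphaScreen: HP1-beta (50 nM) preformed 30 min with biotin-H3(1-18)K9me3 peptide (50 nM) in PBS pH 7.4, 0.01% Tween-20. Compound added for 30 min at RT, then streptavidin donor/nickel chelate acceptor beads (10 ug/mL) for 30 min.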
JMJD2A Tudor: qHTS Assay for Inhibitors of JMJD2A-Tudor Domain; Lysine-specific demethylase 4A (Homo sapiens), O75164; AlphaScreen JMJD2A-Tudor / H3K4me3 peptide binding; Potency, µM (top dose mostly 114 µM), inactives show at the highest dose activity change, negative = inhibition, most hits filed as inhibitors; 4.4% of 390,000 active; further: potency means the concentration at half of the fitted maximal effect; on the % scale 0 is the no-effect control and ±100 the full control effect; nearly all actives have a fitted effect of over 50% in size
Target sequence (O75164 whole entry, looked up, the tested form may be a part): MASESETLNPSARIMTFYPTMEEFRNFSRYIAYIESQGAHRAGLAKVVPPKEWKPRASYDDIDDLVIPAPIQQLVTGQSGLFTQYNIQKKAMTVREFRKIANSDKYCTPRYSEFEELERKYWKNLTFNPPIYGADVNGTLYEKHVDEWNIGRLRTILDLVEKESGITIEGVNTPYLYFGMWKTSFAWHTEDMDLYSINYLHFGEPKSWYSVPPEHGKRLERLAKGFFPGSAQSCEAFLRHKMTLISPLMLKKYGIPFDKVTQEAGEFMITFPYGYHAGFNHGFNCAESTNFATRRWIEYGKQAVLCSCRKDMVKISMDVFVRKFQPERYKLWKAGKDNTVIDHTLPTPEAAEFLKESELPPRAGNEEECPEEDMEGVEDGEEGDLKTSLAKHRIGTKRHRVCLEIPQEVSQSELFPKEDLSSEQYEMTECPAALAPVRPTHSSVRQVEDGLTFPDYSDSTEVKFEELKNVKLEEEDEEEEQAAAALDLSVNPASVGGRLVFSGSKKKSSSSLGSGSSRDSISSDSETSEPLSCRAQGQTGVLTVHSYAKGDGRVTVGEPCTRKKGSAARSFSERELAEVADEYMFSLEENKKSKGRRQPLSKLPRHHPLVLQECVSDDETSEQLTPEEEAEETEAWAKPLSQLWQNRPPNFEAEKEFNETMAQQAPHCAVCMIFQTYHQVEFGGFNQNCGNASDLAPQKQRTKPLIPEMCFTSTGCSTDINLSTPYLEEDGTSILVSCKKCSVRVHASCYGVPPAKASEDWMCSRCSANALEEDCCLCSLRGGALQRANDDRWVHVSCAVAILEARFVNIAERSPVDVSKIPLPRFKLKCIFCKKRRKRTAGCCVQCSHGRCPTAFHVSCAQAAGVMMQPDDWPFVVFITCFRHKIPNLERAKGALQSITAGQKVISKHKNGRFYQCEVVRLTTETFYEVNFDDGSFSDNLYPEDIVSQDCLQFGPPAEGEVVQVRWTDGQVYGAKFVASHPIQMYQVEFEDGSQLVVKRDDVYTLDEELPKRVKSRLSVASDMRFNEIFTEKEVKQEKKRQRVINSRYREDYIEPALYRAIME
Six1-Eya2 blk: qHTS Assay for Inhibitors of the Six1/Eya2 Interaction; Homeobox protein SIX1 (Homo sapiens) + Protein phosphatase EYA2 (Homo sapiens), …; AlphaScreen GST-Six1/His-Eya2 binding, biochemical; hits give low values; activity change, % (test concentration not listed); 0.56% of 360,000 active; AID 651725, 2012; in the data active means activity change below about -65%; inconclusive means mostly about -30% to -63%; further: on the % scale 0 is the no-effect control and ±100 the full control effect
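AlphaScreen with GST-Six1 and His-Eya2 (5X mix: 250 nM and 500 nM), glutathione donor and nickel acceptor beads; buffer 50 mM Tris pH 8.0, 300 mM NaCl, 1 mM TCEP; 1 h at 37 C in the dark.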
* marks the source's active call; other numbers are inactive results; [ ] = dose if it differs, or a comment. Unless noted, the call rests on the fitted dose curve; in most records, active means well fitted inhibition curve with a large enough effect; inconclusive means small, poorly fitted or top-dose-only effect; inactive means no such curve, though single readings can be large or run the other way.

`CCN(CC)c1ccc(NC(=O)c2ccccc2)cc1S(=O)(=O)Nc1ccccc1OC` gave TDP1 block 0%, CtBP-E1A blk -19, BAZ2B inh -36%, HP1b chromo inh inconclusive, JMJD2A Tudor 79µM* and Six1-Eya2 blk -1.
Screening O=C(O)c1ccc(-n2cccc2/C=N\NC(=O)c2cc3cc(Br)ccc3o2)cc1 returned TDP1 block 1.1µM*, CtBP-E1A blk 1, BAZ2B inh 7.9µM*, HP1b chromo inh 45µM*, JMJD2A Tudor 22µM* and Six1-Eya2 blk -20.
CCSc1nnc2n(-c3cccc(C)c3)c(=O)c3c4c(sc3n12)CCCC4 was read as BAZ2B inh -2%, HP1b chromo inh 32% and JMJD2A Tudor -8%.
Screening COc1cc(/C=N/N(C)C2=NS(=O)(=O)c3ccccc32)cc(OC)c1OC returned CtBP-E1A blk -92*, BAZ2B inh 9%, HP1b chromo inh 35%, JMJD2A Tudor 2% and Six1-Eya2 blk -83*.
For C#CCOCCOCCOCCNc1nc(N2CCN(C(=O)CCCCCCCCCCNC(=O)[C@H]([C@@H](C)CC)n3cc(CCCCN=C(N)N)nn3)CC2)nc(N2CCN(C(=O)CCCCCCCCCCNC(=O)[C@H](CCCCN)n3cc(C[C@@H](C)CC)nn3)CC2)n1 the results were TDP1 block 0% and BAZ2B inh 50µM*.
CN(C)C(=O)c1ccc(-c2nc(NCc3ccccc3)c3ccccc3n2)cc1 was read as TDP1 block -3%.
CCOc1ccc(S(=O)(=O)Nc2ccc(-c3ccc(OC)nn3)cc2)cc1 was read as TDP1 block 8%, BAZ2B inh 2%, HP1b chromo inh 18%[57 µM] and JMJD2A Tudor -25%.
`CCOc1ccccc1NC(=O)C(=O)NCC(c1cccnc1)N1CCN(c2ccccc2)CC1` (stereo not drawn) gave TDP1 block 4%, BAZ2B inh 4%, HP1b chromo inh 23% and JMJD2A Tudor -18%.
For Cn1ccc2cc3c(cc21)CCN3C(=O)Nc1cccnc1 the results were TDP1 block 15%, CtBP-E1A blk -20, BAZ2B inh inconclusive, HP1b chromo inh -28%, JMJD2A Tudor 79µM* and Six1-Eya2 blk -6.
For Cc1ccc([C@H]2Nc3ccc(S(=O)(=O)Nc4cccc(Cl)c4C)cc3[C@H]3C=CC[C@H]32)cc1 the results were TDP1 block 4%, BAZ2B inh inconclusive, HP1b chromo inh 1% and JMJD2A Tudor inconclusive.
Screening COc1cccc(CS(=O)(=O)c2ccccc2)c1 returned TDP1 block 4%.
Screening NNc1ncnc2scc(-c3ccc(Cl)cc3)c12 returned TDP1 block 6%, CtBP-E1A blk 11, BAZ2B inh 71µM*, HP1b chromo inh -2%, JMJD2A Tudor -36% and Six1-Eya2 blk -17.
For COc1cccc(CNCCNC(=O)c2ccco2)c1OC the results were TDP1 block 2%, CtBP-E1A blk 7, BAZ2B inh 50µM*, HP1b chromo inh -18%, JMJD2A Tudor inconclusive and Six1-Eya2 blk 2.
Screening O=c1oc2ccccc2nc1/C=C(O)/C=C/c1ccc(F)cc1 returned TDP1 block 0%, CtBP-E1A blk -8, BAZ2B inh 50µM*, HP1b chromo inh 21%, JMJD2A Tudor inconclusive and Six1-Eya2 blk -12.
For CCOc1ccc(C(=O)c2nc3c(n2O)CCCC3)cc1 the results were TDP1 block 3%, CtBP-E1A blk -16, BAZ2B inh -11%, HP1b chromo inh 17%, JMJD2A Tudor -24% and Six1-Eya2 blk -6.
`Cc1ccc(-c2nc3ccccc3c(=O)n2O)cc1` gave CtBP-E1A blk 5, BAZ2B inh inconclusive, HP1b chromo inh 18%, JMJD2A Tudor 35µM* and Six1-Eya2 blk -4.
For CC(C)(C)NC(=O)C[C@H]1C[C@H](C(=O)N2CCCCC2)[C@@]2(C)c3[nH]c4cc(-c5ccco5)ccc4c3CCN2C1=O the results were TDP1 block 7%[56.1 µM], CtBP-E1A blk -11, HP1b chromo inh -23%, JMJD2A Tudor 50µM* and Six1-Eya2 blk -14.
`CN1CCN(c2ccc(NC(=O)c3ccc(-c4ccc(Br)cc4)o3)cc2)CC1` gave TDP1 block 5%, CtBP-E1A blk inconclusive, BAZ2B inh 25µM*, HP1b chromo inh inconclusive, JMJD2A Tudor 35µM* and Six1-Eya2 blk inconclusive.
For CN1CCN(CCC(=O)N/N=C/c2cc3c(cc2[N+](=O)[O-])OCO3)CC1 the results were TDP1 block 5%, CtBP-E1A blk 5, BAZ2B inh -30%, HP1b chromo inh -1%, JMJD2A Tudor 4µM* and Six1-Eya2 blk 1.
Screening CCN(CC)CCNC(=O)C(=O)NCC(c1cccnc1)N1CCN(c2ccc(F)cc2)CC1 (stereo not drawn) returned TDP1 block 0%, BAZ2B inh -1%, HP1b chromo inh 36% and JMJD2A Tudor -15%.
Oc1ccccc1/C=N/N1CCN(c2ccccn2)CC1 was read as CtBP-E1A blk -13, BAZ2B inh inconclusive, HP1b chromo inh 5%, JMJD2A Tudor inconclusive and Six1-Eya2 blk -10.
Screening Cc1ccc(-n2nc3c(N4CCC(C(=O)NCc5cccc(F)c5)CC4)nnc(C)c3c2C)cc1 returned TDP1 block 40µM*, BAZ2B inh -23%, HP1b chromo inh 45%, JMJD2A Tudor 21% and Six1-Eya2 blk -10.
Screening CC(=O)NC(CC(=O)N(C)Cc1cccc(Cl)c1Cl)c1ccccc1 (stereo not drawn) returned TDP1 block 0%, CtBP-E1A blk 0, BAZ2B inh -8%, HP1b chromo inh 27%, JMJD2A Tudor -12% and Six1-Eya2 blk 0.
COc1ccc(NC2CCCN(C(=O)CCOc3ccccc3)C2)cc1 (stereo not drawn) was read as TDP1 block 8%, CtBP-E1A blk -17, BAZ2B inh 25µM*, HP1b chromo inh -19%, JMJD2A Tudor inconclusive and Six1-Eya2 blk -18.
Cc1ccc(-c2noc(C3CC(=O)N(c4ccc5c(c4)OCCO5)C3)n2)cc1 (stereo not drawn) was read as TDP1 block 3%, BAZ2B inh -13%, HP1b chromo inh 70% and JMJD2A Tudor -22%.

High-throughput results (PubChem)
